In PubChem BioAssay AID1159580 (chemical genetic matrix, 2015):
Values joined by “and” are separate entries in the source; they are usually repeats but may differ in a detail not shown here. Identical values can stand only once. Hit rate of the full screen: of about 5,500 compounds, about 2,000 (36%) were called active. Roughly 18% stayed inconclusive and do not appear here. This is one part of the list. A number with no mark means an inactive call. Rule as the data show it: active = normalized growth mostly below about 0.91 (no sharp cut-off); inconclusive = no clear call, values can overlap the other calls; inactive = mostly above about 0.92.

Experiment: chemical genetic growth profiling, strain panel (AID 1159580);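 also: tested at 20 µM; growth read once vehicle control cultures reached saturation at 30 °C; 1 = growth at the plate median or of vehicle wells; lower values mean less growth of the strain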
Details: growth OD
[1] = S. cerevisiae deletion strains, locus YAL013W, strain DEP1, active compounds read low
[2] = S. cerevisiae deletion strains, locus YBR229C, strain ROT2, active compounds read low
[3] = S. cerevisiae deletion strains, locus YDL101C, strain DUN1, active compounds read low
[4] = S. cerevisiae deletion strains, locus YDR150W, strain NUM1, active compounds read low
[5] = S. cerevisiae deletion strains, locus YEL061C, strain CIN8, active compounds read low
[6] = S. cerevisiae deletion strains, locus YGR078C, strain PAC10, active compounds read low
[7] = S. cerevisiae deletion strains, locus YGR229C, strain SMI1, active compounds read low
[8] = S. cerevisiae deletion strains, locus YHR030C, strain SLT2, active compounds read low
[9] = S. cerevisiae deletion strains, locus YJR043C, strain POL32, active compounds read low
[10] = S. cerevisiae deletion strains, locus YJR075W, strain HOC1, active compounds read low
[11] = S. cerevisiae deletion strains, locus YKL190W, strain CNB1, active compounds read low
[12] = S. cerevisiae deletion strains, locus YLR039C, strain RIC1, active compounds read low
[13] = S. cerevisiae deletion strains, locus YLR262C, strain YPT6, active compounds read low
[14] = S. cerevisiae deletion strains, locus YMR263W, strain SAP30, active compounds read low
[15] = S. cerevisiae deletion strains, locus YNL153C, strain GIM3, active compounds read low
[16] = S. cerevisiae deletion strains, locus YNL322C, strain KRE1, active compounds read low
[17] = S. cerevisiae deletion strains, locus YPL055C, strain LGE1, active compounds read low
[18] = S. cerevisiae deletion strains, locus YPL241C, strain CIN2, active compounds read low

## CNCCc1ccccn1
[1]
  normalized growth: 1.01
S. cerevisiae deletion strains, locus YBR021W, strain FUR4, active compounds read low
  normalized growth: 1.02
[2]
  normalized growth: 1.01
S. cerevisiae deletion strains, locus YCL029C, strain bik1, active compounds read low
  normalized growth: 1.04
S. cerevisiae deletion strains, locus YDL035C, strain GPR1, active compounds read low
  normalized growth: 0.992
S. cerevisiae deletion strains, locus YDL074C, strain BRE1, active compounds read low
  normalized growth: 1.03
[3]
  normalized growth: 1.01
S. cerevisiae deletion strains, locus YDL134C, strain PPH21, active compounds read low
  normalized growth: 1.01
S. cerevisiae deletion strains, locus YDL185W, strain tfp1, active compounds read low
  normalized growth: 1.02
S. cerevisiae deletion strains, locus YDL192W, strain arf1, active compounds read low
  normalized growth: 1.02
S. cerevisiae deletion strains, locus YDR101C, strain arx1, active compounds read low
  normalized growth: 1.01
[4]
  normalized growth: 1.01
S. cerevisiae deletion strains, locus YDR162C, strain NBP2, active compounds read low
  normalized growth: 1.01
S. cerevisiae deletion strains, locus YDR318W, strain mcm21, active compounds read low
  normalized growth: 1.02
S. cerevisiae deletion strains, locus YDR388W, active compounds read low
  normalized growth: 1.01
S. cerevisiae deletion strains, locus YDR502C, strain sam2, active compounds read low
  normalized growth: 1.01
[5]
  normalized growth: 1.01
S. cerevisiae deletion strains, locus YER110C, active compounds read low
  normalized growth: 1.02
S. cerevisiae deletion strains, locus YER155C, strain BEM2, active compounds read low
  normalized growth: 1
S. cerevisiae deletion strains, locus YER167W, strain BCK2, active compounds read low
  normalized growth: 1.01
S. cerevisiae deletion strains, locus YGL078C, strain dbp3, active compounds read low
  normalized growth: 1.01
S. cerevisiae deletion strains, locus YGL086W, strain mad1, active compounds read low
  normalized growth: 1
S. cerevisiae deletion strains, locus YGL248W, strain PDE1, active compounds read low
  normalized growth: 1
[6]
  normalized growth: 1.03
S. cerevisiae deletion strains, locus YGR135W, strain pre9, active compounds read low
  normalized growth: 1.01
[7]
  normalized growth: 1.02
S. cerevisiae deletion strains, locus YGR252W, strain gcn5, active compounds read low
  normalized growth: 0.958
[8]
  normalized growth: 1.01 and 1.04
S. cerevisiae deletion strains, locus YHR079C, strain IRE1 (second series), active compounds read low
  normalized growth: 1.02
S. cerevisiae deletion strains, locus YHR079C, strain IRE1, active compounds read low
  normalized growth: 1.04
S. cerevisiae deletion strains, locus YHR094C, strain hxt1, active compounds read low
  normalized growth: 1.01
S. cerevisiae deletion strains, locus YHR129C, strain ARP1, active compounds read low
  normalized growth: 0.996
S. cerevisiae deletion strains, locus YHR200W, strain rpn10, active compounds read low
  normalized growth: 1.01
S. cerevisiae deletion strains, locus YIL066C, strain RNR3, active compounds read low
  normalized growth: 1.02
S. cerevisiae deletion strains, locus YIL073C, strain SPO22, active compounds read low
  normalized growth: 1.06
S. cerevisiae deletion strains, locus YIL125W, strain kgd1, active compounds read low
  normalized growth: 1
S. cerevisiae deletion strains, locus YIR030C, strain dcg1, active compounds read low
  normalized growth: 1.01
S. cerevisiae deletion strains, locus YJL095W, strain BCK1, active compounds read low
  normalized growth: 1.04 and 1.03
S. cerevisiae deletion strains, locus YJL134W, strain LCB3, active compounds read low
  normalized growth: 1
S. cerevisiae deletion strains, locus YJL168C, strain set2, active compounds read low
  normalized growth: 1.01
S. cerevisiae deletion strains, locus YJL187C, strain SWE1 (second series), active compounds read low
  normalized growth: 1.02
[9]
  normalized growth: 1.02
S. cerevisiae deletion strains, locus YJR066W, strain TOR1, active compounds read low
  normalized growth: 0.978
[10]
  normalized growth: 1.02
S. cerevisiae deletion strains, locus YKL009W, strain mrt4, active compounds read low
  normalized growth: 1.07
S. cerevisiae deletion strains, locus YKL068W, active compounds read low
  normalized growth: 1.01
S. cerevisiae deletion strains, locus YKL085W, strain MDH1 (second series), active compounds read low
  normalized growth: 1.01
S. cerevisiae deletion strains, locus YKL085W, strain MDH1, active compounds read low
  normalized growth: 1.01
[11]
  normalized growth: 1.01
S. cerevisiae deletion strains, locus YKR001C, strain vps1, active compounds read low
  normalized growth: 1.01
[12]
  normalized growth: 1.02
S. cerevisiae deletion strains, locus YLR058C, strain SHM2, active compounds read low
  normalized growth: 1.01
S. cerevisiae deletion strains, locus YLR102C, strain apc9, active compounds read low
  normalized growth: 1.02
S. cerevisiae deletion strains, locus YLR113W, strain HOG1, active compounds read low
  normalized growth: 1.03
[13]
  normalized growth: 1.02
S. cerevisiae deletion strains, locus YLR268W, strain sec22, active compounds read low
  normalized growth: 1.04
S. cerevisiae deletion strains, locus YLR330W, strain CHS5, active compounds read low
  normalized growth: 1.01
S. cerevisiae deletion strains, locus YLR342W, strain FKS1 (second series), active compounds read low
  normalized growth: 1.02
S. cerevisiae deletion strains, locus YLR371W, strain rom2, active compounds read low
  normalized growth: 1.02
S. cerevisiae deletion strains, locus YLR418C, strain cdc73, active compounds read low
  normalized growth: 1.03
S. cerevisiae deletion strains, locus YML016C, strain PPZ1, active compounds read low
  normalized growth: 1
S. cerevisiae deletion strains, locus YML032C, strain rad52, active compounds read low
  normalized growth: 1.03
S. cerevisiae deletion strains, locus YML124C, strain tub3, active compounds read low
  normalized growth: 1.01
S. cerevisiae deletion strains, locus YMR078C, strain ctf18, active compounds read low
  normalized growth: 1.02
S. cerevisiae deletion strains, locus YMR223W, strain ubp8, active compounds read low
  normalized growth: 1.01
[14]
  normalized growth: 1.03
S. cerevisiae deletion strains, locus YMR307W, strain GAS1, active compounds read low
  normalized growth: 0.966
S. cerevisiae deletion strains, locus YNL067W, strain RPL9B, active compounds read low
  normalized growth: 1.02
S. cerevisiae deletion strains, locus YNL128W, strain TEP1, active compounds read low
  normalized growth: 1.01
[15]
  normalized growth: 1.01
S. cerevisiae deletion strains, locus YNL183C, strain NPR1, active compounds read low
  normalized growth: 0.978
S. cerevisiae deletion strains, locus YNL233W, strain BNI4, active compounds read low
  normalized growth: 1.01
S. cerevisiae deletion strains, locus YNL250W, strain rad50, active compounds read low
  normalized growth: 1.03
S. cerevisiae deletion strains, locus YNL271C, strain bni1, active compounds read low
  normalized growth: 1.02
S. cerevisiae deletion strains, locus YNL298W, strain CLA4, active compounds read low
  normalized growth: 1.01
S. cerevisiae deletion strains, locus YNL307C, strain MCK1, active compounds read low
  normalized growth: 1.02
[16]
  normalized growth: 1.01
S. cerevisiae deletion strains, locus YNR052C, strain pop2, active compounds read low
  normalized growth: 1.01
S. cerevisiae deletion strains, locus YOL006C, strain TOP1, active compounds read low
  normalized growth: 1.08
S. cerevisiae deletion strains, locus YOL012C, strain htz1
  normalized growth: 0.922
S. cerevisiae deletion strains, locus YOL147C, strain pex11, active compounds read low
  normalized growth: 1.01
S. cerevisiae deletion strains, locus YOR061W, strain CKA2, active compounds read low
  normalized growth: 1.01
S. cerevisiae deletion strains, locus YOR069W, strain VPS5, active compounds read low
  normalized growth: 1.01
S. cerevisiae deletion strains, locus YOR136W, strain idh2, active compounds read low
  normalized growth: 1.01
S. cerevisiae deletion strains, locus YOR144C, strain elg1, active compounds read low
  normalized growth: 1.01
S. cerevisiae deletion strains, locus YOR184W, strain ser1, active compounds read low
  normalized growth: 1.02
S. cerevisiae deletion strains, locus YOR231W, strain MKK1, active compounds read low
  normalized growth: 1.02
S. cerevisiae deletion strains, locus YOR316C, strain cot1, active compounds read low
  normalized growth: 1.01
[17]
  normalized growth: 1.04
[18]
  normalized growth: 1.01
S. cerevisiae deletion strains, locus YPL256C, strain CLN2, active compounds read low
  normalized growth: 1.04
S. cerevisiae deletion strains, locus YPR119W, strain clb2, active compounds read low
  normalized growth: 1.01
S. cerevisiae deletion strains, locus YPR141C, strain kar3, active compounds read low
  normalized growth: 1.02
S. cerevisiae deletion strains, locus YPR163C, strain tif3, active compounds read low
  normalized growth: 1.02
S. cerevisiae deletion strains, locus YPR167C, strain met16, active compounds read low
  normalized growth: 1.01
S. cerevisiae deletion strains, strain wtn01, active compounds read low
  normalized growth: 1.01
S. cerevisiae strains, strain wild type, active compounds read low
  normalized growth: 1.01

## Cc1ccc(C)c(NC(=S)N(CCc2ccccc2)CCc2ccccn2)c1
[1]
  normalized growth: 0.989
[2]
  normalized growth: 0.983
S. cerevisiae deletion strains, locus YCL061C, strain MRC1, active compounds read low
  normalized growth: 1
[3]
  normalized growth: 1.04
[4]
  normalized growth: 0.99
[5]
  normalized growth: 0.953
[6]
  normalized growth: 0.996
[7]
  normalized growth: 0.974
[8]
  normalized growth: 0.978
S. cerevisiae deletion strains, locus YHR087W, strain rtc3, active compounds read low
  normalized growth: 0.958
S. cerevisiae deletion strains, locus YJL187C, strain SWE1, active compounds read low
  normalized growth: 0.989
[9]
  normalized growth: 1.01
[10]
  normalized growth: 0.999
[11]
  normalized growth: 0.964
[12]
  normalized growth: 0.606 (active)
S. cerevisiae deletion strains, locus YLR058C, strain SHM2 (second series), active compounds read low
  normalized growth: 0.98
S. cerevisiae deletion strains, locus YLR085C, strain ARP6, active compounds read low
  normalized growth: 0.928
[13]
  normalized growth: 0.853
S. cerevisiae deletion strains, locus YML094W, strain GIM5, active compounds read low
  normalized growth: 0.95
S. cerevisiae deletion strains, locus YMR219W, strain ESC1, active compounds read low
  normalized growth: 0.996
[14]
  normalized growth: 0.985
[15]
  normalized growth: 1.01
S. cerevisiae deletion strains, locus YNL298W, strain CLA4 (second series), active compounds read low
  normalized growth: 0.984
[16]
  normalized growth: 0.974
S. cerevisiae deletion strains, locus YNR030W, strain Alg12, active compounds read low
  normalized growth: 0.988
[17]
  normalized growth: 0.946
[18]
  normalized growth: 1.03
S. cerevisiae deletion strains, locus YPR135W, strain CTF4, active compounds read low
  normalized growth: 0.942
